# Measurements reported in PubChem BioAssay AID1417 (Emory University Molecular Libraries Screening Center, 2008).
# Hit rate of the full screen: of about 1,100 compounds, about 880 (80%) were called active. The rule behind the calls is not given here. So high a share suggests a set chosen from earlier hits. This is one part of the list. Potency and affinity values are given separately.
# Target: Induced myeloid leukemia cell differentiation protein Mcl-1 (Homo sapiens) (UniProt Q07820)
# Assay: Mcl-1/Noxa binding inhibitor potency, dose response, biochemical, TR-FRET (AID 1417);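 note: 100% = protein plus peptide without compound and 0% = peptide alone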
# Conditions: Mcl-1/Noxa peptide interaction, cell-free TR-FRET (terbium/rhodamine), 2 h; at 54 µM (top of the series)
# Chain of Induced myeloid leukemia cell differentiation protein Mcl-1 (Homo sapiens) (Q07820 whole entry, looked up): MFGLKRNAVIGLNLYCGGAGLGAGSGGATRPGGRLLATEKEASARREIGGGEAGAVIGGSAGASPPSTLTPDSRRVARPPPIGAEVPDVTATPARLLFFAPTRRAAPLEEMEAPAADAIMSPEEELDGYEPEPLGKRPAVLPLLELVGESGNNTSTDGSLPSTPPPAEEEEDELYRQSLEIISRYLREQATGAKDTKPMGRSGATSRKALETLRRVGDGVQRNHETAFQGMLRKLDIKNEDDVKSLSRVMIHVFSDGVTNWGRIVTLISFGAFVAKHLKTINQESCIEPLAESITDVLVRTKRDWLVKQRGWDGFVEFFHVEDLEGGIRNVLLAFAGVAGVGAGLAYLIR
row,Compound,percent of control (lower = inhibition)
1,N=C1/C(=C\c2ccc(-c3ccc(C(=O)O)cc3)o2)C(=O)N=C2SC=C(c3ccccc3)N12,-1.95% (active)
2,CCN1C(=O)/C(=C2/Sc3ccc(OC)cc3N2C)SC1=Nc1cccc(O)c1,54.8% (inactive)
3,COc1ccccc1C1NC=C([N+](=O)[O-])C=C1[N+](=O)[O-] (stereo not drawn),111% (inactive)
4,c1ccc(Nc2cccc(Nc3ccccc3)c2)cc1,60.5% (inactive)
5,CN(C)c1ccc(NC(=O)Nc2cccc(Cl)c2)cc1,49.6% (active)
6,CN(C)c1ccc(NC(=O)/C=C/c2c(Cl)cccc2Cl)cc1,80.1% (inactive)
7,Cn1c(=O)c2c(nc(NCc3ccco3)n2CC(O)COc2ccccc2)n(C)c1=O (stereo not drawn),81.3% (inactive)
8,CC1CCCCC1NC(=O)c1ccc2c(c1)[nH]c(=O)n2C1CCCC1 (stereo not drawn),86.3% (inactive)
